Source: PubChem BioAssay (NCI)
The panel holds about 83,000 compounds, 20% with a hit somewhere; the sample as a whole holds those more often.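 Treatment: one concentration, 48 hours, 96-well format. Scoring: percent growth, with anything below 10 considered active.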 Activity calls are given as the source filed them.

Columns and labels:
Test in all cases: NCI-60 one-dose screen, 48 h (100 = growth as untreated, 0 = no growth, -100 = all killed)
Conditions in all cases: 10 µM unless noted
[1] = system: NCI-H23 lung
[2] = system: NCI-H226 lung
[3] = system: NCI-H322M lung
[4] = system: HOP-62 NSCLC
[5] = system: NCI-H460 lung
[6] = system: HOP-92 NSCLC
[7] = system: NCI-H522 lung
[8] = system: A549/ATCC NSCLC
[9] = system: 786-0 renal
[10] = system: COLO 205 colon

Measured: growth

N#Cc1c(N)nc(N)nc1Nc1ccc(Br)cc1
inactive: [1] 102% | [2] 83.9% | [3] 89.9% | [4] 119% | [5] 96.7% | [6] 92.3% | [7] 70.9% | [8] 78.2% | [9] 123% | [10] 135%

CC/C=C\C[C@H](F)C/C=C1/C(=O)C=C[C@@H]1C/C=C\CCCC(=O)O
inactive: [1] 62.7% | [2] 104% | [3] 93.6% | [4] 111% | [5] 50.6% | [6] 109% | [7] 31% | [8] 68.3% | [9] 82.4% | [10] 48.5%

O=c1cc(-c2ccccc2)[nH]c2ccccc12
inactive: [1] 39.1% | [2] 70.2% | [3] 55.4% | [4] 49% | [5] 13.2% | [6] 38.5% | [8] 19.1% | [9] 32.3%
active: [7] -46.9% | [10] 5.72%

Cc1cc(Nc2nc(-c3cccnc3)nc3ccccc23)n[nH]1
active: [10] -10.2%
inactive: [1] 65.2% | [2] 43.9% | [3] 81.3% | [4] 64.1% | [5] 41.9% | [6] 55.3% | [7] 43.7% | [8] 19% | [9] 55%

C=C1CC[C@@H]2[C@](C)(COC(C)=O)[C@H](OC(C)=O)CC[C@@]2(C)[C@@H]1CC(NCc1ccc(F)cc1)C1=CCOC1=O (stereo partly drawn)
inactive: [1] 57.9% | [2] 40.1% | [3] 72.5% | [4] 78.7% | [5] 55.2% | [6] 18.8% | [7] 20.9% | [8] 57.9% | [9] 86.8% | [10] 42.2%

CCCCCCCCCCCCCCCC[N+]1(CC)CCCC1
active: [1] -28.6% | [2] -9.79% | [3] 1.53% | [4] -49.7% | [5] -66.8% | [6] -29.1% | [7] -73.7% | [8] -63.1% | [9] -57.7% | [10] -90.4%

CC(=O)/C(=C/c1cccc(Cl)c1)C(=O)c1ccccc1
inactive: [1] 90.2% | [2] 84.1% | [3] 100% | [4] 95.7% | [5] 102% | [6] 88.7% | [7] 56.6% | [8] 82.6% | [9] 93.2% | [10] 107%

COc1ccc2[nH]c(=O)c(/C=C/C(=O)c3ccc(Nc4nccc(-c5ccc6ccccc6c5)n4)cc3)cc2c1
inactive: [1] 104% | [2] 96.6% | [3] 97.7% | [4] 102% | [5] 102% | [6] 81.8% | [7] 99.5% | [8] 97.3% | [9] 93.5% | [10] 104%

COc1cc(OC)c(/C=C/S(=O)(=O)Cc2cnc(OC)c(N)c2)c(OC)c1
inactive: [1] 30.8% | [2] 64.3% | [3] 33.2% | [4] 23.8% | [6] 85.9% | [9] 16.2%
active: [5] 9.05% | [7] -2.15% | [8] 9.4% | [10] -49.2%

Cn1cc(-c2csc(-c3cn(C)c4ncccc34)n2)c2ccccc21
active: [7] -18.8% | [10] -7.52%
inactive: [1] 41.8% | [2] 74.8% | [3] 45.1% | [4] 33.8% | [5] 11.7% | [6] 66.1% | [8] 23.8% | [9] 60%

O=S(=O)(NCCCNc1cc(-c2cn(-c3ccccc3)nc2-c2ccccc2)ccn1)c1ccc(C(F)(F)F)cc1
inactive: [1] 58.7% | [2] 54.3% | [3] 66.8% | [4] 82% | [5] 50.7% | [6] 32.2% | [7] 72.1% | [8] 40.9% | [9] 29% | [10] 33.1%

COc1cccc2c1C(=O)c1c(O)c3c(c(O)c1C2=O)C[C@@](O)(/C(C)=N/NC(=O)c1ccc(Cl)cc1)C[C@@H]3OC1CC(N)C(O)C(C)O1 (stereo partly drawn)
active: [1] -39.7% | [2] -39.4% | [3] -35.3% | [4] -17% | [5] -21.8% | [6] -6.16% | [7] -70.1% | [8] -32.8% | [9] -6.44% | [10] -81.4%

O=C1CC(c2nc3ccccc3s2)CN1C1CCCCC1 (stereo not drawn)
inactive: [1] 90.4% | [2] 94.6% | [3] 91.2% | [4] 93.2% | [5] 105% | [6] 84.9% | [7] 92.7% | [9] 109% | [10] 101%

O=C1C[C@H](Sc2nc(-c3ccc(F)cc3)cc(C(F)(F)F)n2)[C@H]2CO[C@@H]1O2
inactive: [1] 99.2% | [2] 103% | [3] 108% | [4] 104% | [5] 106% | [6] 105% | [8] 102% | [10] 75.8%
active: [7] -62.1%
